Screening results: PubChem, several laboratories
Only some compounds are listed: those with a hit (about 3.8% of all), similar ones and a draw of the others.
hDAT+cocaine – changed hDAT dopamine uptake under cocaine IC80, either direction, primary screen, cocaine antagonist project, cell-based, LLC-PK1 hDAT, [14C]-dopamine uptake, MLSMR. B-score at 10 µM. Sodium-dependent dopamine transporter (Homo sapiens), Q01959. LLC-PK1 hDAT cells, [14C]-dopamine uptake with cocaine IC80; actives deviate in either direction. 1.3% of 110,000 active;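 active = Z score or B-score, a plate-position-corrected score, falls beyond the plate's 99.7% confidence bounds, in either direction; inactive = both scores lie inside the 99.7% bounds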
MT1-MMP txn act – MT1-MMP promoter reporter activation – cell-based, luciferase luminescence, primary screen | HT1080 MT1-MMP promoter luciferase reporter, overnight; stronger effect = higher value | activation factor at 10 µM | 0.16% of 86,000 active;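 active = activation factor of at least 2 for MT1-MMP transcription at 10 µM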
ERb SRC1 inh – inhibitors of ERβ-SRC1 coactivator interaction, primary screen, biochemical, TR-FRET, ERβ LBD, SRC-1 peptide; TR-FRET ER-beta LBD / SRC1-Cy5 peptide binding; receptor agonist-loaded with 1 µM estradiol; inhibition, % at 25.6 µM; AID 633, 2007; 1.3% of 86,000 active; Estrogen receptor beta (Homo sapiens), Q92731;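 active = compounds whose percent inhibition of the receptor-coactivator binding signal exceeds about 50% in the single-dose screen, limit read from the data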
ERa SRC1 pot – enhancers of ERα–SRC-1 coactivator binding, primary screen, biochemical, TR-FRET, ERα LBD, low estradiol. Estrogen receptor (Homo sapiens), P03372. TR-FRET ERalpha-LBD/SRC-Cy5 coactivator binding, 2 h; 100 = basal binding, no effect. coactivator binding (% of control), % at 25.6 µM. 1.3% of 86,000 active. AID 639, 2007; in the data active = activity above about 200%;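 also: binding measured in presence of low estradiol as agonist stimulus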
Target sequence (P03372 whole entry, looked up, the tested form may be a part): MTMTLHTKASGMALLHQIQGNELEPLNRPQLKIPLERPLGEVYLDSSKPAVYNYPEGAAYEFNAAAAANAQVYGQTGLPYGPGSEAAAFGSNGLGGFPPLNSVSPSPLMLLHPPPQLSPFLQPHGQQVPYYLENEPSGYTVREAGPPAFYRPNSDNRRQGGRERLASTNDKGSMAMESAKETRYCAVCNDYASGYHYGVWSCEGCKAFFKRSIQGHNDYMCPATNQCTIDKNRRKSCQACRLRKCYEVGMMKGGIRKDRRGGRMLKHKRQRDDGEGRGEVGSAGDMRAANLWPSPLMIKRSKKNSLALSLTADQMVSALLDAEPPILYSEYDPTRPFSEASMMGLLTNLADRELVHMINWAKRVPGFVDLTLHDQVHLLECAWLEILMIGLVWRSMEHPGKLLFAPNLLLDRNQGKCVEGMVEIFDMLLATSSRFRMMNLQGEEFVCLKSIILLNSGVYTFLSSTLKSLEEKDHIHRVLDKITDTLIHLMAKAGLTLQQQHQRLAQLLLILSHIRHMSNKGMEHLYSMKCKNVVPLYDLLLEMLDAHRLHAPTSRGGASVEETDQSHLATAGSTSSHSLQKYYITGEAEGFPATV
ERa coact inh – ERα–SRC-1 coactivator interaction inhibitors, primary screen, biochemical, TR-FRET, ERα LBD, estradiol-bound; TR-FRET ER-alpha LBD / SRC-1 peptide; inhibition, % at 25.6 µM; 1.7% of 86,000 active; AID 629, 2007; in the data active = inhibition above about 50%
Hits are given with their value; – = inactive; · = no result given; [ ] = another dose, or the depositor's remark.

SMILES | hDAT+cocaine | MT1-MMP txn act | ERb SRC1 inh | ERa SRC1 pot | ERa coact inh
Cc1cc2nnc(SCC(=O)OC(C)C)n2c2ccccc12 | · | – | – | – | –
O=C1N/C(=N/N=C/c2ccccc2)SC1(c1ccccc1)c1ccccc1 | – | – | – | – | –
C=C1CC2C(=O)N(Cc3cc(OC)ccc3OC)C(C(=O)OCC)(C(=O)OCC)C1N2C(=O)OC(C)(C)C (stereo not drawn) | – | · | · | · | ·
Cc1ccc(-c2nc3ncccc3o2)cc1NC(=O)Cc1ccc(Cl)cc1 | – | – | – | – | 52[fluorescence artefact?]
O=C(Cn1c(=O)[nH]c2ccsc2c1=O)NC1CCCCC1 | -2.7 | – | – | – | –
COCCCn1c(SCC(=O)N2CC(=O)Nc3ccccc32)nnc1-c1ccoc1C | -2.4 | – | – | – | –
O=C(Nc1ccc2c(c1)OCO2)C(c1ccccc1)N1CCN(C(=O)c2ccco2)CC1 (stereo not drawn) | – | – | – | – | –
CCOC(=O)c1sc(NC(=O)c2ccco2)nc1-c1ccccc1 | – | – | – | 271.1[fluorescence artefact?] | –
Cc1nc(Oc2cccc(Cl)c2)c2oc3ccccc3c2n1 | – | – | 74[fluorescence artefact?] | – | –
CCCCc1ccc(NC(=O)N[C@H](C(=O)O)C(C)CC)cc1 (stereo partly drawn) | – | – | – | – | –
CCC1=C(OC(=O)N(CC)CC)N2C(=O)OC(=NCCOC)[C@]2(C)[C@H]2C1=CC[C@H]1C(=O)N(CC)C(=O)[C@H]12 | · | – | · | · | ·
COc1cccc2cc(C(=O)Nc3cccc(C)n3)c(=O)oc12 | · | – | – | 253 | –
Cc1ccc(S(=O)(=O)c2c(N)n(/N=C/c3ccco3)c3nc4ccccc4nc23)cc1 | – | – | – | – | –
CC1CC(C)CN(C(=O)c2ccc3c(c2)N(Cc2ccccc2)CCS3)C1 (stereo not drawn) | – | · | – | – | –
CCOC(=O)CC1C(=O)NCCN1C(=O)c1ccc(F)cc1F (stereo not drawn) | -3.39 | – | – | – | –
Cc1cc(C)cc(SCc2noc(C(=O)NCCC(C)C)c2C(=O)NCCC(C)C)c1 | – | · | · | · | ·
Fc1ccc(-n2nnc(-c3ncc[nH]3)n2)cc1 | – | · | · | · | ·
Nn1cnnc1SCC(=O)Nc1ccc(C2CCCCC2)cc1 | 1.3 | – | – | – | –
Brc1ccc(-c2nnc(-c3cccnc3)c3conc23)cc1 | – | – | – | – | 69
CC1CCCCN1c1nnc(NC(=O)c2cc(-c3ccc(Br)cc3)on2)s1 (stereo not drawn) | – | · | – | – | –
CC(C)[C@@H](C(=O)N1CCN(C(=O)OC(C)(C)C)CC1)n1cc(CCO)nn1 | – | · | · | · | ·
CCCCC(CC)Cn1c2nc3ccccc3nc2c2c(=N)oc(C)nc21 (stereo not drawn) | · | – | – | 267[fluorescence artefact?] | –
O=c1c2cnn(-c3ccc(F)cc3)c2ncn1Cc1ccccc1 | – | – | – | – | –
CCOC(=O)N1CCN(C(=O)C(NC(=O)C2CCC(C)CC2)C(C)C)CC1 (stereo not drawn) | – | – | – | – | –
COc1cc(CCCN2C(=S)NC[C@@H]2c2ccccc2)cc(OC)c1OC | – | · | · | · | ·
SMILES | hDAT+cocaine | MT1-MMP txn act | ERb SRC1 inh | ERa SRC1 pot | ERa coact inh
CCc1cc2cc(C(=O)N3CCN(c4ccccc4)CC3)sc2s1 | – | – | – | – | –
C/C(=N\NC(=O)c1ccccc1O)C1C(=O)c2ccccc2C1=O | -3.7 | · | · | · | ·
CC(=O)c1ccc(NCC(=O)N2CCN(c3ccccc3)CC2)cc1 | · | – | 57 | – | 85
Cc1ccc(-n2nnnc2SCC(=O)Nc2cccc(NC(=O)c3ccco3)c2)cc1C | – | – | – | – | 79
O=C(c1cc2cc(Cl)ccc2oc1=O)N1CCOCC1 | – | – | – | – | –
Cc1nn(Cc2ccccc2)c(C)c1NC(=O)CSc1nc(-c2ccccc2)nc2c1cnn2-c1ccccc1 | · | – | – | – | 72[fluorescence artefact?]
CCOc1nc(C)ccc1-c1noc(-c2ccccc2OC)n1 | – | – | – | – | –
Cc1nc(SCC(=O)Nc2c(C)nn(C)c2C)c2cnn(-c3ccccc3)c2n1 | – | – | – | – | –
CCOC(=O)CC1=C(C(=O)OCC)C(c2cccs2)C(C#N)=C(N)O1 (stereo not drawn) | – | · | – | – | 93[fluorescence artefact?]
COc1cc(OC)cc(-c2nc3ccccc3s2)c1 | – | – | – | – | –
CCCCn1c(=NC(=O)c2ccc3c(c2)OCO3)c(C#N)cc2c(=O)n3cccc(C)c3nc21 | – | – | – | – | –
Oc1[nH]c2ccccc2c1C1=NCCCC1 | – | – | 92[fluorescence artefact?] | – | 82[fluorescence artefact?]
CCC1CCc2c(sc3nc(SCC(=O)NCc4ccco4)n(-c4ccccc4)c(=O)c23)C1 (stereo not drawn) | – | – | – | – | –
CCOC(=O)c1c(-c2ccccc2)oc2cc(CN(C)C)c(O)c(CN(C)C)c12 | · | – | – | – | –
O=C(COC(=O)c1ccccc1NC(=O)c1ccco1)Nc1ccc2c(c1)OCO2 | – | – | – | – | 71[fluorescence artefact?]
Brc1ccc(-c2noc3c2-c2nc(C4CCCCC4)sc2CC3)cc1 | – | · | · | · | ·
CC12CCC(C(=O)NCc3ccc4c(c3)OCO4)(C(=O)C1=O)C2(C)C (stereo not drawn) | – | · | – | – | –
Cc1ccc(/C=N/n2nnnc2N)cc1[N+](=O)[O-] | -8.9 | · | · | · | ·
O=C(NC1CC2CCCC(C1)N2Cc1ccco1)NC12CC3CC(CC(C3)C1)C2 (stereo not drawn) | -7.4 | – | – | – | –
O=C(CSCC(=O)NC1CC1)Nc1ccc2ccccc2c1 | – | – | – | – | –
CCOC(=O)C1CCN(S(=O)(=O)Cc2ccccc2)C1=O (stereo not drawn) | – | – | 68[fluorescence artefact?] | – | –
Cc1cc(NC(=O)c2c(F)cccc2Cl)n(-c2nc3ccccc3[nH]2)n1 | – | · | 52 | – | –
CC(C)(C)OC(=O)NCCCC[C@H](NC(=O)c1nc[nH]c1C(=O)N1CCN(c2ccccc2)CC1)C(=O)OC(C)(C)C | – | · | · | · | ·
O=C(Nc1cccc(Cl)c1N1CCCC1)c1cccc(-c2cc3ccccc3oc2=O)c1 | – | · | · | · | ·
O=C(Nc1ccc2nn(-c3ccccc3)nc2c1)c1ccc2c(c1)OCCO2 | – | – | – | – | –
SMILES | hDAT+cocaine | MT1-MMP txn act | ERb SRC1 inh | ERa SRC1 pot | ERa coact inh
CCCN(CCC)C(=O)CC(c1ccccc1)c1cc(C)ccc1O (stereo not drawn) | 2.5 | – | – | – | –
Cc1cccc(NC(=O)CSc2nc(N)c(NC(=O)c3cccs3)c(=O)[nH]2)c1C | – | · | · | · | ·
Cn1c(NCc2cccs2)nc2ccccc21 | – | – | – | – | –
Cc1ccc(-c2noc(CCC(=O)NCc3ccc4c(c3)OCO4)n2)cc1 | 1.17 | – | – | – | –
CCOC(=O)C1=c2s/c(=C\c3cccnc3)c(=O)n2C(N)=C(C(=O)OC)C1c1cccnc1 (stereo not drawn) | – | – | – | – | –
Cc1cc(=O)oc(C)c1C(=O)OCC(=O)c1ccc(Cl)cc1 | – | – | – | – | –
